The whole screen tested about 39,000 compounds, of which about 3,300 (8.5%) were called active. The full list was thinned out, with actives kept by preference.

This assay concerns HepG2. Briefly: cytotoxicity call (relative viability < 0.9). The following applies: 10 µM.
`C[C@H](CO)N1C[C@H](C)[C@@H](CN(C)C(=O)c2ccccn2)Oc2cc(Br)ccc2S1(=O)=O`: the cytotoxicity call was “inactive”. As for `C[C@@]1(O)N(CC(=O)O)C(=O)OC12CCCCC2`, the cytotoxicity call was “inactive”. For `O=C(C[C@@H]1CC[C@@H](NC(=O)CN2CCOCC2)[C@H](CO)O1)NCCc1ccccc1` the value was “inactive”; for `C[C@@H]1CN([C@H](C)CO)S(=O)(=O)c2ccc(C#Cc3ccncc3)cc2O[C@@H]1CN(C)C(=O)C1CCCCC1`, “active”; for `COc1ccc(CN(C)C[C@H]2Oc3ccc(NC(=O)Nc4cccc5ccccc45)cc3C(=O)N([C@@H](C)CO)C[C@@H]2C)cc1`, “inactive”. The value for `C[C@@H]1CN([C@H](C)CO)C(=O)c2cc(NC(=O)Nc3ccc4c(c3)OCO4)ccc2O[C@@H]1CN(C)C(=O)Nc1cccc2ccccc12` was “inactive”; that for `Cc1ccc(S(=O)(=O)N(C)C[C@@H]2OCCCC[C@@H](C)Oc3ccc(NC(=O)NC4CCCCC4)cc3C(=O)N([C@H](C)CO)C[C@@H]2C)cc1` was “inactive”. The value for `CC(C)(C)c1cc(CN)n[nH]1` was “inactive”; that for `CCCNC(=O)N1C[C@H](O)COC[C@@H]2O[C@H](CC(=O)NCCCN3CCOCC3)CC[C@H]21` was “inactive”.

Turning to `C[C@@H]1CCCCO[C@H](CN(C)Cc2ccccc2)[C@H](C)CN([C@H](C)CO)C(=O)c2cc(NS(=O)(=O)c3ccc(Cl)cc3)ccc2O1`, the cytotoxicity call was “active”.

As to `CC(Cc1ccc(O)c(O)c1)C(C)Cc1ccc(O)c(O)c1` (configuration not stated), the cytotoxicity call is “inactive”. For `C[C@H](CO)N1C[C@H](C)[C@@H](CN(C)Cc2ccc(Cl)c(Cl)c2)OCCCC[C@H](C)Oc2ccc(NS(=O)(=O)c3ccc(F)cc3)cc2C1=O` the value was “inactive”; for `C[C@@H]1CCCCO[C@H](CN(C)C(=O)Nc2ccc3c(c2)OCO3)[C@H](C)CN([C@@H](C)CO)C(=O)c2cc(NC(=O)c3ccncc3)ccc2O1`, “inactive”. Turning to `C[C@@H]1CCCCO[C@H](CN(C)Cc2ccc(C(F)(F)F)cc2)[C@H](C)CN([C@@H](C)CO)C(=O)c2cc(NC(=O)Nc3ccc4c(c3)OCO4)ccc2O1`, the cytotoxicity call is “active”. For `C[C@H](CO)N1C[C@H](C)[C@H](CN(C)Cc2ccc(-c3ccccc3)cc2)Oc2c(NS(=O)(=O)c3ccc(F)cc3)cccc2C1=O` the value was “active”; for `Cc1noc(C)c1S(=O)(=O)Nc1cccc2c1O[C@@H](CN(C)Cc1ccccc1)[C@@H](C)CN([C@H](C)CO)C2=O`, “inactive”; for `C=CC(C1=CC(=O)C(OC)=CC1=O)c1ccc(OC)cc1` (configuration not stated), “active”.

As to `C[C@H]1CN([C@@H](C)CO)C(=O)c2cccc(NC(=O)Nc3ccccc3)c2O[C@H]1CN(C)Cc1ccc(-c2ccccc2)cc1`, the cytotoxicity call was “inactive”.

Take `CC(C)NC(=O)Nc1cccc2c1O[C@@H](CN(C)Cc1ccc3c(c1)OCO3)[C@@H](C)CN([C@@H](C)CO)C2=O`: the cytotoxicity call is “inactive”. On to `C[C@H]1CN([C@@H](C)CO)C(=O)Cc2cc(NS(=O)(=O)c3ccccc3)ccc2O[C@H]1CN(C)Cc1ccc2c(c1)OCO2`, for which the cytotoxicity call is “inactive”. For `C[C@H](CO)N1C[C@H](C)[C@H](CN(C)S(=O)(=O)c2ccccc2)Oc2ccc(NC(=O)c3ccncc3)cc2C1=O`, the cytotoxicity call is “inactive”. The value for `CC(C)C[C@H](NP(=O)(O)O[C@H]1O[C@@H](C)[C@@H](O)[C@@H](O)[C@@H]1O)C(=O)N[C@H](Cc1c[nH]c2ccccc12)C(=O)O` was “inactive”; that for `C[C@H]1CN([C@@H](C)CO)C(=O)c2cccc(NC(=O)C3CCOCC3)c2O[C@H]1CN(C)C(=O)NC1CCCCC1` was “inactive”; that for `Cc1noc(C)c1S(=O)(=O)Nc1ccc2c(c1)C(=O)N([C@H](C)CO)C[C@H](C)[C@H](CN(C)C(=O)Nc1ccc(F)cc1)OCCCC[C@H](C)O2` was “inactive”. Regarding `COCC#Cc1cnc2c(c1)C(=O)N([C@@H](C)CO)C[C@H](C)[C@H](CN(C)C(=O)c1cnccn1)O2`, the cytotoxicity call is “inactive”. For `OC[C@H]1CC[C@@H]2O[C@H](CCc3ccc(C#CCc4ccccc4)cc3)[C@@H](n3cc(-c4ccccc4)nn3)C[C@@H]2O1` the value was “inactive”. For `C[C@@H]1CN([C@@H](C)CO)C(=O)c2cc(NC(=O)Nc3ccc(F)cc3)ccc2O[C@@H](C)CCCCO[C@@H]1CN(C)CC1CCCCC1` the value was “active”. With `C[C@@H]1CCCCO[C@@H](CN(C)C(=O)C2CCCCC2)[C@@H](C)CN([C@H](C)CO)C(=O)c2cc(NC(=O)c3ccncc3)ccc2O1`, the cytotoxicity call was “inactive”. For `CCCN(C)C[C@H]1Oc2cc(C#Cc3ccccc3OC)ccc2S(=O)(=O)N([C@@H](C)CO)C[C@H]1C` the value was “inactive”. For `C[C@H]1CN([C@@H](C)CO)C(=O)c2cc(NC(=O)Cc3cn(C)c4ccccc34)ccc2O[C@@H]1CN(C)Cc1ccc(Oc2ccccc2)cc1` the value was “active”; for `Cc1ccccc1S(=O)(=O)N1C[C@H](O)COC[C@H]2O[C@H](CC(=O)N3CCC(Cc4ccccc4)CC3)CC[C@@H]21`, “active”. For `CO[C@@H]1CN(C)C(=O)c2ccc(NC(=O)C3CC3)cc2OC[C@H](C)N(C(=O)C2CCOCC2)C[C@@H]1C` the value was “inactive”; for `COCC(=O)Nc1ccc2c(c1)C(=O)N(C)[C@@H]1CC[C@@H](CC(=O)N3CCc4ccccc4C3)O[C@@H]1CO2`, “inactive”; for `C[C@H](CO)N1C[C@H](C)[C@@H](CN(C)C(=O)Nc2cccc3ccccc23)Oc2ccc(NC(=O)Nc3ccc(C(F)(F)F)cc3)cc2C1=O`, “inactive”.

For `O=C(O)CCN=C1NC(=O)CS1`, the cytotoxicity call was “active”. The value for `CC(C)CC#Cc1ccc2c(c1)O[C@@H](CN(C)C(=O)C1CCOCC1)[C@@H](C)CN([C@H](C)CO)S2(=O)=O` was “inactive”; that for `C[C@@H]1CN([C@@H](C)CO)C(=O)c2cc(NC(=O)Nc3cccc4ccccc34)ccc2O[C@@H]1CN(C)Cc1ccc(Oc2ccccc2)cc1` was “active”.

Take `COc1cc2nc(N3CCN(C(=O)C4COc5ccccc5O4)CC3)nc(N)c2cc1OC.CS(=O)(=O)O` (configuration not stated): the cytotoxicity call was “inactive”. The value for `C[C@H](CO)N1C[C@H](C)[C@H](CN(C)Cc2ccc(Cl)c(Cl)c2)OCCCC[C@H](C)Oc2ccc(NS(=O)(=O)c3ccc(F)cc3)cc2C1=O` was “inactive”; that for `C[C@@H]1CN([C@@H](C)CO)C(=O)c2cccc(NS(=O)(=O)c3ccc(Cl)cc3)c2O[C@@H]1CN(C)Cc1ccc(Oc2ccccc2)cc1` was “inactive”; that for `CCCCN(CCCC)CC(O)c1cc(Cl)cc2c1-c1ccc(Cl)cc1C2=Cc1ccc(Cl)cc1` (configuration not stated) was “active”.

As for `C[C@@H]1CCCCO[C@@H](CN(C)S(=O)(=O)c2ccc(F)cc2)[C@@H](C)CN([C@@H](C)CO)C(=O)c2cc(NC(=O)Nc3cccc4ccccc34)ccc2O1`, the cytotoxicity call is “inactive”. The value for `C[N+](C)(C)CCCCNC(=O)[C@@H]1C[C@@H]2C(=O)N[C@@H](CCCC[N+](C)(C)C)C(=O)N2[C@@H]1c1ccc(O)cc1` was “inactive”. For `C[C@@H]1CN([C@@H](C)CO)C(=O)c2c(c3ccccc3n2C)-c2ccccc2CO[C@H]1CN(C)Cc1ccc(Cl)c(Cl)c1` the value was “inactive”; for `CCCNC(=O)N1C[C@]2(CCN(CC2)S(=O)(=O)c2ccccc2)c2c(n(c3cc(ccc23)OC)C)[C@H]1CO`, “inactive”; for `C[C@@H]1CN([C@@H](C)CO)C(=O)Cc2cc(NC(=O)Cc3ccccc3)ccc2O[C@H]1CN(C)Cc1ccc(C(F)(F)F)cc1`, “inactive”. For `CCOc1nc2c(N)ncnc2n1CC` the value was “inactive”; for `C[C@@H]1CCCCO[C@@H](CN(C)Cc2ccc(C(F)(F)F)cc2)[C@@H](C)CN([C@@H](C)CO)C(=O)c2cc(NS(=O)(=O)c3cn(C)cn3)ccc2O1`, “inactive”; for `C[C@H](CO)N1C[C@H](C)[C@@H](CN(C)Cc2ccc(Oc3ccccc3)cc2)Oc2c(NC(=O)c3nc4ccccc4s3)cccc2C1=O`, “active”. As for `O=C(C[C@@H]1CC[C@@H]2[C@H](COC[C@H](O)CN2CC2CCOCC2)O1)N1CCOCC1`, the cytotoxicity call is “inactive”. As for `CC(NCCC(c1ccccc1)c1ccccc1)c1ccccc1.Cl` (configuration not stated), the cytotoxicity call is “active”.

Consider `CN(C)CC(=O)N[C@H]1CC[C@H](CCNC(=O)C2CCC2)O[C@H]1CO`, for which the cytotoxicity call is “inactive”. For the molecule `Cc1ccc(S(=O)(=O)N(C)C[C@H]2OCCCC[C@@H](C)Oc3ccc(NS(=O)(=O)c4ccc(Cl)cc4)cc3C(=O)N([C@H](C)CO)C[C@H]2C)cc1`, the cytotoxicity call was “inactive”. On to `C[C@H](CO)N1C[C@H](C)[C@H](CN(C)Cc2ccc(Cl)c(Cl)c2)Oc2c(NC(=O)Nc3cccc4ccccc34)cccc2C1=O`, for which the cytotoxicity call is “inactive”. As for `CCCN(C)C[C@@H]1OCCCC[C@@H](C)Oc2ccc(NC(=O)CCC(F)(F)F)cc2C(=O)N([C@H](C)CO)C[C@@H]1C`, the cytotoxicity call was “inactive”. For `COc1ccc(S(=O)(=O)N(C)C[C@H]2OCCCC[C@H](C)Oc3ccc(NC(=O)Nc4ccc(C(F)(F)F)cc4)cc3C(=O)N([C@@H](C)CO)C[C@@H]2C)cc1` the value was “inactive”; for `Cn1c(=O)[nH]c(=O)c2c(=O)cc[nH]c21`, “inactive”.

Regarding `C=CCOc1ccc(C(=O)C2=C(O)C(=O)N(CCCN3CCOCC3)[C@@]23C(=O)N(C)c2ccccc23)cc1C`, the cytotoxicity call is “inactive”. For the molecule `COc1cccc(S(=O)(=O)Nc2ccc3c(c2)[C@@H]2C[C@@H](CC(=O)NCCc4ccccc4)O[C@@H](CO)[C@@H]2O3)c1`, the cytotoxicity call was “inactive”. For `COc1ccc([Si](C)(C)[C@@H]2[C@@H](CC(=O)N(CCO)Cc3ccccc3)O[C@]3(C(=O)N(Cc4cccc(N5CCCCC5=O)c4)c4ccccc43)[C@H]2C)cc1` the value was “inactive”; for `C[C@@H]1CCCCO[C@H](CN(C)C(=O)Nc2ccc(F)cc2)[C@H](C)CN([C@H](C)CO)C(=O)c2cc(NC(=O)Cc3ccccc3)ccc2O1`, “inactive”. For `C[C@@H]1CN([C@H](C)CO)C(=O)Cc2cc(NS(=O)(=O)c3ccc(F)cc3)ccc2O[C@H]1CN(C)S(=O)(=O)c1ccc(F)cc1` the value was “inactive”. Consider `Cc1noc(C)c1S(=O)(=O)Nc1ccc2c(c1)C(=O)N([C@@H](C)CO)C[C@@H](C)[C@@H](CN(C)S(=O)(=O)c1ccc(Cl)cc1)O2`, for which the cytotoxicity call was “inactive”. For `Cc1noc(C)c1NC(=O)Nc1ccc2c(c1)C(=O)N([C@@H](C)CO)C[C@@H](C)[C@@H](CN(C)C(=O)Nc1cccc3ccccc13)O2` the value was “inactive”; for `COc1cc(C(=O)OCCN2CCN(CCOC(=O)c3cc(OC)c(OC)c(OC)c3)CC2)cc(OC)c1OC`, “inactive”; for `COc1ccc(S(=O)(=O)Nc2ccc3c(c2)C(=O)N([C@@H](C)CO)C[C@@H](C)[C@@H](CN(C)S(=O)(=O)c2ccccc2)O3)cc1`, “inactive”. Turning to `Cc1ccc(S(=O)(=O)N(C)C[C@H]2Oc3ccc(NS(=O)(=O)c4cn(C)cn4)cc3CC(=O)N([C@@H](C)CO)C[C@@H]2C)cc1`, the cytotoxicity call is “inactive”.

Source of the values: the antibiotic and cytotoxicity screens of Wong et al. (2023).
